Measurements published in PubChem BioAssay.
“And” between values parts separate entries of the source, which are not always exact repeats. Equal entries are not always repeated. The source made the active and inactive calls. Unless noted, how the calls were made is not given here.

Key:
[1] = HepG2 liver cancer cell viability effects, profiling panel, resazurin fluorescence, 24 h, PK04 Diversity Set (AID 1172); settings: higher = more signal; further: test concentration not given here
[2] = basal S. cerevisiae growth modulation, no modifier, primary screen, OD600, strain BY4716, 24 h, basal condition (AID 1173); settings: OD600, 24 h, higher = more signal, called active from +8 up or from −8 down
[3] = MM1S myeloma cell viability, profiling panel, resazurin fluorescence, basal, 24 h, PK04 Diversity Set (AID 1174); settings: higher = more signal, called active from +8 up or from −8 down;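 further: MM1S multiple myeloma cell line; test concentration not given here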
[4] = biological target: Dihydroorotate dehydrogenase (quinone), mitochondrial (Plasmodium falciparum (isolate 3D7)) (UniProt Q08210); assay: PfDHODH enzyme inhibitors, primary screen, biochemical, C-terminal His tag, absorbance 600 nm (AID 1175); settings: DCIP absorbance 600 nm, higher = more signal, called active from +8 up or from −8 down;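 further: recombinant parasite enzyme with a five histidine tag at its C terminus; test concentration not given here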
[5] = P. aeruginosa biofilm formation inhibitors, primary screen, strain PAO1, LB-PBS medium, absorbance 600 nm (AID 1176); further: test concentration not given here; settings: P. aeruginosa PAO1 growth/biofilm, A600, 12 h; higher = more signal
[6] = S. cerevisiae RM11-1a growth modifiers, primary screen, strain RM11-1a, OD600, basal, 24 h (AID 1177); settings: OD600, 24 h, higher = more signal, called active from +8 up or from −8 down;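 further: cultures grown under basal conditions with no added stressor; test concentration not given here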
[7] = E. coli acrAB mutant growth effects, primary screen, E. coli filamentation inducers, strain DRC39, OD650, 24 h (AID 1178); settings: higher = more signal, called active from +8 up or from −8 down;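 further: growth measured as culture turbidity by optical density at 650 nm; test concentration not given here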
[8] = E. coli acrAB mutant growth effects, primary screen, E. coli filamentation inducers, strain DRC39, OD650, 48 h (AID 1179);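 further: screen aims at cell division blockers that make cells filament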; settings: E. coli DRC39 delta-acrAB growth, higher = more signal, called active from +8 up or from −8 down
[9] = RPMI8226 myeloma cell viability, profiling panel, resazurin fluorescence, basal, 24 h, PK04 Diversity Set (AID 1180); settings: higher = more signal;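 further: RPMI8826 multiple myeloma cell line at 5000 cells per well; test concentration not given here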
[10] = biological target: E3 ubiquitin-protein ligase XIAP (Homo sapiens) (UniProt P98170); assay: XIAP binders, primary screen, biophysical, small-molecule microarray, fluorescence 635 nm (AID 1181); settings: small-molecule microarray binding, higher = more signal;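 further: score merges 667 nm emission and signal to noise over triplicate slides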
Chain of E3 ubiquitin-protein ligase XIAP (Homo sapiens) (P98170 whole entry, looked up): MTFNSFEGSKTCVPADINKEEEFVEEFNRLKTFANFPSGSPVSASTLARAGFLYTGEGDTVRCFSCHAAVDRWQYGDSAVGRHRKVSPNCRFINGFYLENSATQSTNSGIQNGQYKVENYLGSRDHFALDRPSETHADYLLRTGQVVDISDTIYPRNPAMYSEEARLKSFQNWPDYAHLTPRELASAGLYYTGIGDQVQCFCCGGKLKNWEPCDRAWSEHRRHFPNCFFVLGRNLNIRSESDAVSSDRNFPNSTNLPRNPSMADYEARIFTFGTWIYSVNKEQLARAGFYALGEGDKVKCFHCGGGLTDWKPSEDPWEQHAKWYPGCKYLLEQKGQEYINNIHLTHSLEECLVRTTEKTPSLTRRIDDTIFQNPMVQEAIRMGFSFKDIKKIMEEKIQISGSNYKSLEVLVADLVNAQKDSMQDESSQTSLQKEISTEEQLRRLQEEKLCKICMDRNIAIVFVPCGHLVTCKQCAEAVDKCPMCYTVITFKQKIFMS

Chain of Dihydroorotate dehydrogenase (quinone), mitochondrial (Plasmodium falciparum (isolate 3D7)) (Q08210 whole entry, looked up): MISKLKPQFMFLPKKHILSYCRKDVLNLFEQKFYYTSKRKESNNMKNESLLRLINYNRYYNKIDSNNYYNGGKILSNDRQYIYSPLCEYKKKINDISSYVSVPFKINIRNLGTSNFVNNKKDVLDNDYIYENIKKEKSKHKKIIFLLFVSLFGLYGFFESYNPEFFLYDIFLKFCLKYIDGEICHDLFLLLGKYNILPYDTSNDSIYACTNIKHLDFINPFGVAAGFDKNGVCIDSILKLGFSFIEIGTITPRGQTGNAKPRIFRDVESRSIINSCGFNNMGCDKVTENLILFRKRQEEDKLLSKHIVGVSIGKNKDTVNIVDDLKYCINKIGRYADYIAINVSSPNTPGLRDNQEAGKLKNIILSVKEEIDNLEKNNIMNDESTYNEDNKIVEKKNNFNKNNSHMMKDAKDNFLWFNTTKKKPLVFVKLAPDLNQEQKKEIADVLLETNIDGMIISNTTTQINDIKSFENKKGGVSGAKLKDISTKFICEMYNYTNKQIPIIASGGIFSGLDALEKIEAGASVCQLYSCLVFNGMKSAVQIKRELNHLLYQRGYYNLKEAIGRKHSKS

Structure (SMILES)	z-score [1]	z-score [2]	z-score [3]	composite z-score [4]	z-score [5]	z-score [6]	z-score [7]	z-score [8]	z-score [9]	composite z-score [10]
CCOC(=O)CCN1C(=O)[C@H]2[C@H]3[C@H](O)[C@H](O)CC(=NNC(=O)OCC)[C@@H]3CC[C@H]2C1=O	-0.346	-0.762 (inactive)	-0.994 (inactive)	-0.31 (inactive)	-0.531 (inactive)	-0.382 (inactive)	0.202 (inactive)	0.526 (inactive)	-1.74	0.116
C=CCN(CCCCC)C(=O)C1N(c2c(Cl)cccc2CO)C(=O)C2C(C(=O)O)C3C=CC21O3 (stereo not given)	-1.63 and -0.873	0.0191 (inactive) and -0.402 (inactive)	-1.48 (inactive) and -0.932 (inactive)	0.564 (inactive) and -1.24 (inactive)	-0.441 (inactive) and -0.578 (inactive)	0.501 (inactive) and 0.477 (inactive)	-0.957 (inactive) and -1.11 (inactive)	-0.992 (inactive) and -1.16 (inactive)	-1.52 and -1.3	-0.237 and -0.0414
C=C[C@H](C)[C@H](O)c1ccc(O)c2ccccc12	0.26 and 0.0956	-8.01 (active) and -8.42 (active)	-0.709 (inactive) and -0.107 (inactive)	-1.87 (inactive) and -1.49 (inactive)	1.32 (inactive) and 1.45 (inactive)	-1.6 (inactive) and -2.52 (inactive)	1.06 (inactive) and 1.82 (inactive)	1.31 (inactive) and 1.91 (inactive)	-0.54 and 0.1	-0.0659 and 0.116
C=CCN(CCCC)C(=O)C1N(CCOCCO)C(=O)C2C(C(=O)O)C3C=CC21O3 (stereo not given)	-0.171 and -0.143	0.492 (inactive) and 1.27 (inactive)	-0.451 (inactive) and -0.748 (inactive)	0.457 (inactive) and 0.856 (inactive)	0.413 (inactive) and 0.261 (inactive)	-0.119 (inactive) and 0.178 (inactive)	0.127 (inactive) and -0.229 (inactive)	-0.11 (inactive) and -0.406 (inactive)	-0.472 and -0.68	0.0258 and -0.304
C[C@@H]1CC[C@H]2C(=O)N3[C@@H](CC[C@@H](C)[C@@H]3c3ccc(-c4ccco4)cc3)C(=O)N2[C@H]1c1ccc(-c2ccco2)cc1	-0.458 and 0.764	0.666 (inactive) and -1.56 (inactive)	-0.316 (inactive) and 1.14 (inactive)	-1.48 (inactive) and -7.32 (inactive)	0.143 (inactive)	0.43 (inactive) and -0.546 (inactive)	0.0111 (inactive) and 0.845 (inactive)	-0.0533 (inactive) and 0.0395 (inactive)	0.136 and 1.2	-0.0559 and 0.217
C=CCN(CCCC)C(=O)C1N(c2ccc(CCO)cc2)C(=O)C2C(C(=O)O)C3C=CC21O3 (stereo not given)	0.533 and -0.912	-0.539 (inactive) and -0.275 (inactive)	-0.217 (inactive) and -0.801 (inactive)	-0.51 (inactive) and -1.02 (inactive)	0.633 (inactive) and 0.276 (inactive)	-0.639 (inactive) and 0.159 (inactive)	0.227 (inactive) and 0.473 (inactive)	-0.248 (inactive) and 0.25 (inactive)	-0.0068 and 0.0215	-0.53 and 0.0871
C=CCN(Cc1ccccc1)C(=O)C1N(c2ccc(CCO)cc2)C(=O)C2C(C(=O)O)C3C=CC21O3 (stereo not given)	-1.09 and -0.194	-0.627 (inactive) and -0.3 (inactive)	-0.724 (inactive) and -1.11 (inactive)	0.79 (inactive) and 0.0901 (inactive)	0.0279 (inactive) and 0.345 (inactive)	0.345 (inactive) and -0.744 (inactive)	0.522 (inactive) and 0.134 (inactive)	0.0943 (inactive) and -0.178 (inactive)	-0.821 and -0.623	-0.0629 and -0.365
CCOC(=O)C[C@H]1[C@H](OC(=O)c2ccccc2-c2ccccc2)[C@@H](NC(=O)c2ccccc2)c2cc(OCCCO)ccc2N1C(=O)c1ccc2ccccc2n1	0.578 and -0.48	-0.602 (inactive) and 1.01 (inactive)	0.602 (inactive) and -0.924 (inactive)	0.139 (inactive) and -0.264 (inactive)	-0.152 (inactive) and 0.432 (inactive)	-0.26 (inactive) and -0.698 (inactive)	1.39 (inactive) and -0.851 (inactive)	0.845 (inactive) and -0.687 (inactive)	-0.236 and -0.847	-0.227 and 0.0451
CC(C)=CCCC(C)=CCON=C1C[C@@H](O)[C@@H](O)[C@@H]2[C@@H]3C(=O)N([C@@H](C)c4ccccc4)C(=O)[C@@H]3CC[C@H]12	-1.03	-3.41 (inactive)	-0.339 (inactive)	-1.48 (inactive)	0.365 (inactive)	-2.18 (inactive)	-1 (inactive)	-0.666 (inactive)	-0.637	0.104
